From PubChem BioAssay
Compounds with a hit are over-represented: about 19% of the library has one in this group of screens.
HT1080 IDH1KD tx – toxicity to HT-1080 IDH1 knockdown cells (counter line); Potency, µM (highest dose often 46.1 µM), without a hit: at the highest dose activity, negative = toxicity, most hits filed as cytotoxic; 2% of 360,000 active; HT-1080 IDH1 knockdown viability, ATP luminescence, 48 h;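 further: potency means the concentration at half of the fitted maximal effect; 0% = DMSO wells and -100% = cell-free medium wells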
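Viability of IDH1-knockdown HT-1080 fibrosarcoma cells was assessed by CellTiter-Glo after 48 h at 37 °C with titrated compound; concentration-effect curves were classified by fit quality and response size.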
TDP1 cell noCPT – qHTS for Inhibitors of human tyrosyl-DNA phosphodiesterase 1 (TDP1): qHTS in cells in absence of CPT; 15% of 420,000 active; AID 686978, 2013; DT40 Tdp1-/- hTDP1 cells, no CPT, ATP luminescence, 48 h; Potency, µM (series often up to 46.2 µM), inactives show at the top dose activity change, negative = growth inhibition, most hits filed as inhibitors; further: potency means the concentration at half of the fitted maximal effect; nearly all actives have a fitted effect of over 55% in size
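Chicken DT40 Tdp1-/- cells stably complemented with human TDP1 were seeded at 400 cells/well with DMSO in place of 20 nM camptothecin. After compound pinning, cells grew at least 48 hr at 37 °C; viability read by CellTiter-Glo luminescence.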
DT40 TDP1 CPT – growth inhibition of DT40 Tdp1-/-;hTDP1 cells with camptothecin (screen for TDP1 inhibitors) | chicken DT40 Tdp1-/-;hTDP1 cells + 20 nM CPT, ATP luminescence, 48 h | Potency, µM (series often up to 46.2 µM), for inactives: top-dose activity change, negative = growth inhibition, actives largely listed as inhibitors | 12% of 420,000 active; further: potency means the concentration at half of the fitted maximal effect; nearly all actives have a fitted effect of over 55% in size
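Cell growth measured by CellTiter-Glo luminescence after a minimum 48 h, 37 C compound exposure with 20 nM CPT in Tdp1-knockout DT40 cells stably expressing hTDP1, seeded 400/well; qHTS titration format.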
HT1080NT lethal – kills 2HG-producing HT-1080-NT fibrosarcoma cells; HT-1080-NT fibrosarcoma viability, CellTiter-Glo ATP luminescence, 48 h; Potency, µM (titrated, usually from 46.1 µM), without a hit: at the highest dose activity, negative = less viability, hits mostly cytotoxic; 1.6% of 360,000 active; AID 686970;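 further: NT is the 2HG producing partner of a matched IDH1 knockdown line; potency means the concentration at half of the fitted maximal effect; 0% = DMSO-treated cells and -100% = media-only wells without cells; nearly all actives have a fitted effect of over 55% in size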
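HT-1080-NT fibrosarcoma cells (2HG-overproducing), 750 cells/well in RPMI with 5% FBS, dosed after 2 h and incubated 48 h at 37C. CellTiter-Glo luminescence normalized to DMSO and no-cell wells; concentration-response curves fitted and classed.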
IL1B secr inh – blocks inflammasome-driven IL-1 beta release. 4.7% of 360,000 active. activity change, % at 57.5 µM. AID 743279. THP-1 LPS/ATP IL-1B secretion, AlphaLISA, 16 h; hits give low values; in the data active means activity change below about -50%; inconclusive means mostly about -30% to -49%
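THP-1 cells pretreated 1 hr with compounds (up to 57.5 uM final), then stimulated with LPS (250 ng/mL final) plus ATP (1.25 mM final); secreted IL-1B measured by AlphaLISA after 16 hr, decreased signal indicating inhibition.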
Starred values were filed as active, the others as inactive; u = inconclusive; x = no result shown; [ ] = dose if it differs, or a comment. Unless noted, the call rests on the fitted dose curve; in most records, active means well fitted curve in the direction sought with a large enough effect; inconclusive means small, poorly fitted or top-dose-only effect, or another doubt; inactive means no such curve, though single readings can be large; an effect the other way counts as inactive or inconclusive. Unless noted, on the % scale 0 is the no-effect control and ±100 the full control effect.

SMILES	HT1080 IDH1KD tx	TDP1 cell noCPT	DT40 TDP1 CPT	HT1080NT lethal	IL1B secr inh
c1cc2c(cc1C1CCCCC1)c1c3n2CCCNC3CCC1 (centres undefined)	20.6µM*	6.51µM*	7.31µM*	16.4µM*	-83.4*
Cc1ccc(C(C)C)c(OCCSc2nc3ccccc3n2CC(O)CO)c1 (centres undefined)	x	16.4µM*	13µM*	x	x
CNCCCC1Sc2ccccc2Oc2ccccc21 (centres undefined)	u	14.6µM*	u	u	-73.3*
COc1ccccc1CN1C[C@@H]2C[C@@H](c3cccc(C)n3)N3CCC[C@@]23C1=O	2.0%	-20.5%	14.7%	7.0%	30.5
O=C(c1ccc(Cl)cc1)C1CCN(C(=O)C2CC2)CC1	-10.2%	u	-49.4%	7.7%	-12.7
COC(=O)c1ccc(NC(=O)c2cc(-c3ccncc3)nc3ccccc23)cc1	u	u	u	u	42.2
Cc1ccccc1NC(=O)c1ccc(OCc2c(C)noc2C)cc1	-0.9%	u	u	-0.1%	34.8
CCN(CC)C(=O)c1ccc2c(c1)N(Cc1ccc(C(F)(F)F)cc1)C(=O)c1ccccc1S2	x	18.4µM*	16.4µM*	x	x
O=C(COC(=O)c1cccc(OC(F)F)c1)Nc1cccc(S(=O)(=O)N2CCCC2)c1	2.6%	-19.5%	-19.2%	-1.2%	10.6
COc1ccc(C(O)c2nc3ccccc3n2C(C)C)cc1 (centres undefined)	u	16.4µM*	23.1µM*	u	35.6
CCc1cc(-c2nnn(CCC3COCCO3)c2CC)ccc1-c1cn(Cc2ccccc2)nn1 (centres undefined)	-28.4%	20.6µM*	16.4µM*	-6.3%	0.2
CCOc1ccccc1NC1=C(OC)C(=O)C(Nc2ccccc2OCC)=C(OC)C1=O	29.2%	u	0.3%	4.8%	-1.6
CC(=O)N1CCN(c2nc(CC(C)C)c3c(c2C#N)CCC3)CC1	-3.0%	u	-28.0%	-5.4%	-9.5
CCc1ccc(OCC(=O)Nc2ccc3oc(=O)ccc3c2)cc1	2.3%	2.7%	11.4%	-2.4%	4.5
CCOc1ccc(NC(=O)N2CCC(n3nnc4cc(C)ccc43)CC2)cc1	0.1%	u	u	6.2%	-15.3
COc1ccc(Cc2nc3ccc(C(=O)N(C)C(C)c4ccon4)cc3o2)cc1 (centres undefined)	-6.0%	-22.3%	u	-4.5%	23.9
NC(=O)NC(=O)COC(=O)CCSc1ccccc1	2.7%	-21.5%	23.9%	2.1%	23.0
Cc1cn(CC(=O)NCC(C)c2ccccc2)c(=O)[nH]c1=O (centres undefined)	3.4%	0.1%	-7.2%	0.8%	17.6
COc1ccccc1S(=O)(=O)Nc1ccc2nc(C)sc2c1	-8.4%	20.6µM*	2.59µM*	0.8%	12.2
COc1ccc(S(=O)(=O)c2snnc2C)cc1	0.0%	13.5%	9.6%	4.6%	7.5
Cc1cc(C(=O)COc2cc(F)ccc2[N+](=O)[O-])c(C)n1CC1CCCO1 (centres undefined)	-3.3%	u	u	-6.5%	0.0
CCOC(=O)C1CCCN(C(=S)Nc2cccc(Cl)c2C)C1 (centres undefined)	12.1%	-15.7%	5.9%	19.5%	11.4
CN(/N=C/c1cc(Cl)ccc1O)C1=NS(=O)(=O)c2ccccc21	3.1%	18.4µM*	16.4µM*	0.3%	-14.5
CCC1CN(CC(=O)NC(C)c2c(C)nn(C)c2C)Cc2cc(OC)ccc2O1 (centres undefined)	x	-1.9%	-3.9%[9.04 µM]	x	x
Cc1ccc(SCc2nc3ccccc3n2CC(=O)Nc2ccc(Cl)cc2)cc1	u	u	20.6µM*	u	-2.3
CC(C)C1C(=O)N(Cc2cn(Cc3ccco3)nn2)CCS(=O)(=O)N1Cc1ccc(-c2ccccc2)cc1 (centres undefined)	u	18.4µM*	u	u	-16.8
CN=c1scc(-c2ccc(F)cc2)n1/N=C/c1ccc(O)c(O)c1	8.2µM*	0.82µM*	1.16µM*	u	50.3
CSc1nn(Cc2ccc(Cl)cc2)c(N(C(C)=O)C(C)=O)c1S(=O)(=O)c1ccccc1	x	u	16.4µM*	x	x
